One assay concerns PPARg:RXRa 270nM:90nM, anti-RXR (NR concentration 270 nM, RXRa partner concentration 90 nM). In words: PBM binding z-score (relative to random genomic background probes); higher = stronger binding; sequences stand for … in GC…GCGATTGACAGCGTAGAATGAAGG
The essentials: (§1)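 Random background probes are the reference for binding z-scores. These scores derive from regression-normalized fluorescence on custom Agilent 4×180K protein-binding microarrays incubated 1 h with ligand-free nuclear receptor dimers. Binding was detected with antibodies against each partner (one per run).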
Turning to CCGAGTAGGTTATGGGGCACTCAGGCAACGGTGA, the PBM binding z-score turned out to be 4.33.

Sequence TCATATAGGTAATACAGGTGGAAGTCGGCATCTA had a PBM binding z-score of 2.33.

As to ACTAGCAGGACAAGGGTCACTCAAGATTAGTCCG, the PBM binding z-score was 6.93.

GATACAGGGTCAGCTAGAGGCCAGAGTCTGGAAA showed a PBM binding z-score of 3.41.

In turn, TCTAGATGGTCACGGAGGTCACACACGACGGGTA registered a PBM binding z-score of 4.36.

In turn, CTCGAAAGGTCGGTTGAGGAGAGTATACGGATAA showed a PBM binding z-score of 1.09.

ATCGAAAGGTCGAAGGGGAGTATACCCACCCGAA: the PBM binding z-score was 2.91.

Turning to CCTACTGGGCCATCAGGGCATTGATATCAACGTT, the PBM binding z-score came to 1.68.

CCTACTGGGCCATCAAGTCATTGATATCAACGTT came in with a PBM binding z-score of 1.67.

CGTCCAAGGTCAGAGAGGTCAGTGAATGCCGAGT displayed a PBM binding z-score of 4.41.

With TCGAGTAGGTTACCAATGTGGCATTCAGCTTTCT, the PBM binding z-score was found to be 1.09.

CGTCCAAGGTCGATGCTAGGTCAGTGAAAGCATT came in with a PBM binding z-score of 0.529.

The sequence AGTATGAGGTTATACGTAGATCAGGGAAGAAAGT yielded a PBM binding z-score of 1.2.

Consider GATGCTAGGTCAGGTTGGTCAGCTAACGGGTACG, for which the PBM binding z-score came to 0.805.

In the case of ATATCTAGGTTATCGGGTCATTCAGTTTGCGCAT, the PBM binding z-score was found to be 6.17.

As for CAAACTAGGTCAAGACGTCAAAGTCCGCTTCCCG, the PBM binding z-score was found to be 6.72.

As for CCTAGTGGGTCAAGGTCACACACGCTATAGGTAC, the PBM binding z-score was determined as 7.42.

With CCGACTGGGGCAGAAAGGTTACCATTCCATCCGG, the PBM binding z-score amounted to 2.66.

CAAACTCGGTCAAAGGTCAAAGTCGAGCCAACCA: the PBM binding z-score amounted to 10.9.

For the sequence AGAACGAGGGCAATGAGTTTATAGCACGGGTGGC, the PBM binding z-score was 0.876.

For the sequence ATCGAAAGGACGACGAGGTGAGTATACACCGTTT, the PBM binding z-score was -0.0154.

The sequence CGAACTAGGGCATGAGTTGATAGCAAATGCCGAT yielded a PBM binding z-score of 4.13.

Sequence ATCCCTAGGTAAAAGTTCAGTGAATCCCGAGGAT gave a PBM binding z-score of 4.85.

As to GCTATCAGTTGAAAGGGCAACCGAATGATTCTCG, the PBM binding z-score turned out to be 2.77.

Turning to TTACCAAGGTGAAGGTCTTTGATCCCTCTGTAGA, the PBM binding z-score worked out at 2.45.

Sequence CCTGCTAGGTCATTGTCAGCTAATCTACAGTATG showed a PBM binding z-score of 2.14.

On to CAAACTAGATCAAGAGGTCAAAGTCCGCTTCCCG, for which the PBM binding z-score was 4.85.

The sequence ATATGTAGGTTAGCTGGGGTCATTCATACTAGGC registered a PBM binding z-score of 5.23.

Sequence CAAACTAGGTGAAAGGTCAAAGTCGAGCCAACCA came in with a PBM binding z-score of 11.5.

With GCTGCTAGGTCAACTGTTGGTCAGCTAAAGCTCG, the PBM binding z-score was 3.07.

In turn, TCTGCTAGGTCAGTTGGTCAGCTTACGAGCTGCC displayed a PBM binding z-score of 1.69.

Consider GCGACTGGGGCATGAGCAGGTTACCATAACTTAA, for which the PBM binding z-score turned out to be 1.11.

For TAGCCTGGGTCATTCAGGGGCCAGTATAGAAAGC, the PBM binding z-score is 2.38.

TCACATAGGTAAAGGTGAAAGTCGAACGATATGA came in with a PBM binding z-score of 3.48.

Sequence TAGCCTAGGTCAGATCGGGCCAATATACGCTATA showed a PBM binding z-score of 0.613.

GCATTTAGGTAATACAAGGTGAAAGTCCGATTGT: the PBM binding z-score was 1.03.

Sequence CCAGACAGGTGAGATGGTAACTCAGCCTCGATTA had a PBM binding z-score of 0.151.

As to ACTAACAGGCCAAGTTTGGGTCACTCAAACAAAG, the PBM binding z-score turned out to be 0.254.

In turn, ATCTCTAGGTAAAGTTAGTTCAGTGAATGCAAAT displayed a PBM binding z-score of 1.07.

For CTACCAAGGTGAACAAGGTCGTTGATTACTATTC, the PBM binding z-score is 1.4.

A further assay deals with PPARg:RXRa 30nM:10nM, anti-RXR (NR concentration 30 nM, RXRa partner concentration 10 nM). The description is as above. The essentials: as §1
CCGAGTAGGTTATGGGGCACTCAGGCAACGGTGA had a PBM binding z-score of 2.45.

As for TCATATAGGTAATACAGGTGGAAGTCGGCATCTA, the PBM binding z-score was 3.98.

For ACTAGCAGGACAAGGGTCACTCAAGATTAGTCCG, the PBM binding z-score came to 5.71.

GATACAGGGTCAGCTAGAGGCCAGAGTCTGGAAA displayed a PBM binding z-score of 0.796.

TCTAGATGGTCACGGAGGTCACACACGACGGGTA yielded a PBM binding z-score of 3.7.

The sequence CTCGAAAGGTCGGTTGAGGAGAGTATACGGATAA gave a PBM binding z-score of 0.298.

On to ATCGAAAGGTCGAAGGGGAGTATACCCACCCGAA, for which the PBM binding z-score was found to be 1.16.

Regarding CCTACTGGGCCATCAGGGCATTGATATCAACGTT, the PBM binding z-score was -0.00697.

Consider CCTACTGGGCCATCAAGTCATTGATATCAACGTT, for which the PBM binding z-score turned out to be 0.283.

As for CGTCCAAGGTCAGAGAGGTCAGTGAATGCCGAGT, the PBM binding z-score stood at 0.873.

In turn, TCGAGTAGGTTACCAATGTGGCATTCAGCTTTCT had a PBM binding z-score of 0.936.

For the sequence CGTCCAAGGTCGATGCTAGGTCAGTGAAAGCATT, the PBM binding z-score was -0.65.

For the sequence AGTATGAGGTTATACGTAGATCAGGGAAGAAAGT, the PBM binding z-score is 0.646.

In the case of GATGCTAGGTCAGGTTGGTCAGCTAACGGGTACG, the PBM binding z-score is -0.511.

ATATCTAGGTTATCGGGTCATTCAGTTTGCGCAT displayed a PBM binding z-score of 4.2.

CAAACTAGGTCAAGACGTCAAAGTCCGCTTCCCG gave a PBM binding z-score of 4.47.

The sequence CCTAGTGGGTCAAGGTCACACACGCTATAGGTAC returned a PBM binding z-score of 5.3.

CCGACTGGGGCAGAAAGGTTACCATTCCATCCGG registered a PBM binding z-score of 0.414.

Take CAAACTCGGTCAAAGGTCAAAGTCGAGCCAACCA: the PBM binding z-score worked out at 11.8.

On to AGAACGAGGGCAATGAGTTTATAGCACGGGTGGC, for which the PBM binding z-score is 0.119.

The sequence ATCGAAAGGACGACGAGGTGAGTATACACCGTTT showed a PBM binding z-score of 0.318.

Consider CGAACTAGGGCATGAGTTGATAGCAAATGCCGAT, for which the PBM binding z-score amounted to 2.03.

Consider ATCCCTAGGTAAAAGTTCAGTGAATCCCGAGGAT, for which the PBM binding z-score stood at 3.04.

In turn, GCTATCAGTTGAAAGGGCAACCGAATGATTCTCG registered a PBM binding z-score of 1.35.

In turn, TTACCAAGGTGAAGGTCTTTGATCCCTCTGTAGA came in with a PBM binding z-score of 0.89.

The sequence CCTGCTAGGTCATTGTCAGCTAATCTACAGTATG gave a PBM binding z-score of 0.169.

For the sequence CAAACTAGATCAAGAGGTCAAAGTCCGCTTCCCG, the PBM binding z-score is 2.67.

The sequence ATATGTAGGTTAGCTGGGGTCATTCATACTAGGC had a PBM binding z-score of 3.12.

Turning to CAAACTAGGTGAAAGGTCAAAGTCGAGCCAACCA, the PBM binding z-score was 15.3.

On to GCTGCTAGGTCAACTGTTGGTCAGCTAAAGCTCG, for which the PBM binding z-score was 0.511.

Regarding TCTGCTAGGTCAGTTGGTCAGCTTACGAGCTGCC, the PBM binding z-score stood at 0.977.

As to GCGACTGGGGCATGAGCAGGTTACCATAACTTAA, the PBM binding z-score was -0.134.

TAGCCTGGGTCATTCAGGGGCCAGTATAGAAAGC: the PBM binding z-score turned out to be 0.19.

In turn, TCACATAGGTAAAGGTGAAAGTCGAACGATATGA gave a PBM binding z-score of 4.04.

Turning to TAGCCTAGGTCAGATCGGGCCAATATACGCTATA, the PBM binding z-score is -0.00847.

Take GCATTTAGGTAATACAAGGTGAAAGTCCGATTGT: the PBM binding z-score came out at 0.425.

In the case of CCAGACAGGTGAGATGGTAACTCAGCCTCGATTA, the PBM binding z-score was -0.316.

For ACTAACAGGCCAAGTTTGGGTCACTCAAACAAAG, the PBM binding z-score was -0.0822.

For ATCTCTAGGTAAAGTTAGTTCAGTGAATGCAAAT, the PBM binding z-score worked out at 0.112.

Regarding CTACCAAGGTGAACAAGGTCGTTGATTACTATTC, the PBM binding z-score was determined as 0.0996.
